KDM5B inh – Primary screen for KDM5B Histone Demethylases FDH-coupled qHTS. hit rate 2.6% among 220,000. Potency, µM (titrated, usually from 57.7 µM), usual class: inhibitors. KDM5B demethylase, FDH-coupled NADH fluorescence (FDH is formaldehyde dehydrogenase). Lysine-specific demethylase 5B (Homo sapiens), Q9UGL1. AID 1347165, 2019; active = well fitted inhibition curve with a large enough effect; note: 0% is about no effect; nearly all actives have a fitted effect of over 70% in size
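Inhibition is measured as reduced NADH fluorescence generation from FDH coupling to formaldehyde release. Truncated KDM5BΔAP at 200 nM final acts on H3K4me3 peptide (12.5 µM in substrate mix) in pH 7.5 HEPES buffer with Tween-20, 30 min, room temperature.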
An asterisk follows results filed as active; i = inactive. This excerpt belongs to a sample that is enriched for hits. Potency is the fitted concentration of half-maximal effect.

SMILES	KDM5B inh
CN1CCC(Cn2ccc3c(N4CCOCC4)nc(-c4cccc5[nH]ccc45)cc32)CC1	7.9µM*
O=C1NCc2ccccc2CC12CCCN2Cc1ccc(Cl)s1 (stereo not drawn)	i
CC(C)CCNC(=O)c1cc(=O)[nH]c2ccc(S(=O)(=O)Nc3ccc(F)cc3)cc12	i
Cc1noc(C)c1-c1cc2cc(CO)oc2c(-c2ccc(F)c(Cl)c2)n1	32µM*
CCCN(C)c1nccnc1OC1CCN(C(=O)Cc2ccccc2OC)C1 (stereo not drawn)	i
CCOC(=O)c1ccc(NC(=O)C2=C(c3ccccc3)S(=O)(=O)CCO2)cc1	i
CCn1c(CNC(=O)c2ccccc2F)nnc1SCCOc1ccccc1	i
O=C1CO[C@H]2CN(C3CCC3)C[C@H]2N1Cc1ccc(F)cc1	i
CCOc1ccc2oc(C(=O)N3CCN(CC(=O)Nc4ccc(C)cc4)CC3)c(C)c2c1	i
COCCNC(=O)[C@H]1C[C@H](Oc2ccccc2)CN1Cc1ccc2[nH]ccc2c1	i
Cc1ccc(C)c(C(=O)CSc2nnnn2C)c1	i
Cc1ccccc1CNC(=O)COc1ccc(-c2nc(C(C)C)no2)cc1	i
COC(=O)C(C(=O)OC)C(c1ccc(Cl)cc1)C(C)C(=O)c1ccc(C)cc1 (stereo not drawn)	i
O=C(NCC1CC1)c1cccc(OC2CN(Cc3cccc(F)c3)C2)c1	i
Cc1cc(C)n2nc(N(Cc3ccccc3)S(=O)(=O)c3ccccc3)nc2n1	i
CCC(CC)NC(=O)/C=C/c1csc(C)n1	i
COc1cc(OC)c(C(=O)Oc2ccc(C#N)cc2OC)cc1OC	i
Cc1cccc(OCC(=O)Nc2cc(-c3nc4ccccc4o3)ccc2C)c1	i
CS(=O)(=O)c1ccc(OCCOc2ccc(F)cc2)cc1	i
O=C(C1CC1)N1CCC(Oc2cnc3c(ccn3-c3cncnc3)c2)CC1	i
COc1ccc(-c2nnc(SCC(=O)Nc3ccccc3)[nH]c2=O)cc1	i
Cc1ccccc1Nc1nc(NC2CCCC2)nc2c1cnn2C	i
Cc1ccccc1C(=O)N1CCC2(CCN(Cc3cnc[nH]3)CC2)C(CO)C1 (stereo not drawn)	i
CCOC(=O)c1ccc(NC(=O)CSc2ncnc3c(-c4ccc(OC)cc4)c[nH]c23)cc1	i
O=C(Nc1cccc2ccccc12)O[C@@H]1CO[C@H]2[C@@H]1OC[C@@H]2Nc1nccc(-c2cccc(F)c2)n1	i
SMILES	KDM5B inh
Cc1ccc(Nc2c(-c3ccc(N4CCOCC4)cc3)nc3ncccn23)cc1C	i
CCc1ccc(N2CC(c3noc(C4(c5ccccc5)CC4)n3)CC2=O)cc1 (stereo not drawn)	i
O=C1c2cnc(-c3cccc(O)c3)nc2OCCN1Cc1ccc(F)cc1F	i
CC(C)(C)CC(=O)N1CCN2C(=O)c3cc(Br)ccc3NC(=O)[C@H]2C1	i
Cc1ncoc1C(=O)N[C@@H]1CN(Cc2cccnc2)C[C@H]1CN(C)C	i
CC(C)C(C)NC(=O)COc1ncnc2ccc(Br)cc12 (stereo not drawn)	i
C=CCNC(=S)N/N=C1/C=C(C)CC(C)(C)C1	i
CN1CC2(CCCN(CC3CC3)C2)c2cc(C(=O)NCCc3ccccc3)ccc21 (stereo not drawn)	35µM*
CCN(Cc1ccccc1)C(=O)c1nn(-c2ccccc2)c(=O)c2ccccc12	i
COc1ccc(C(=O)Nc2nc3c(s2)C[C@@H]2[C@](C)(CO)[C@H](O)CC[C@@]2(C)[C@@H]3CC(=O)N2CCC(C)CC2)cc1	28µM*
Cc1c(CCl)cc(C(=O)O)cc1CCl	i
Cc1nn(C)c(C)c1-c1ccnc(NCC2CC(=O)N(C3CCCC3)C2)n1 (stereo not drawn)	25µM*
CCN(CC)C(=O)c1cc(-c2ccc(Cl)cc2)nc2ccccc12	i
CN(C)c1cccc(-c2n[nH]c3c2CC(=O)N(CC2CC2)C3)c1	20µM*
CC(C)(C)c1ccc(NC(=O)O[C@@H]2CO[C@H]3[C@@H]2OC[C@@H]3Nc2nccc(-c3ccccc3)n2)cc1	i
O=C(Cc1cccs1)N1CCCN(c2cc(-c3ccc(Br)cc3)[nH]n2)CC1	i
Cc1ccc(NC(=O)c2cn(-c3ccc4c(c3)OCCO4)nn2)cc1Cl	i
CN1C[C@@H]2CC[C@H](CC1=O)N2C(=O)c1cnn2cc(CCO)cnc12	32µM*
Cc1ccc(NC(=O)C2(CCO)CCN(c3ncccn3)C2)cc1 (stereo not drawn)	28µM*
Cc1ccc(C)c(C(=O)NCc2ccco2)c1	i
COc1ccc(Cl)cc1NC(=O)Cn1c(N2CCCCC2)nc(C)c(C)c1=O	20µM*
O=C(Nc1cccc(-c2nn3cnnc3s2)c1)c1ccccc1	i
Cc1cnc(C(=O)N[C@@H]2CN(c3ccncn3)C[C@H]2CN(C)C)cn1	i
Cc1noc(C)c1-c1cc2c(cc(-c3ccccc3)n2C)c(-c2cnn(C)c2)n1	35µM*
O=C(COc1ccc(F)cc1F)NC1CCCN(c2ncccn2)C1 (stereo not drawn)	i
SMILES	KDM5B inh
COc1ccc2nc(SCC(=O)Nc3ccccc3C(=O)Nc3ccc4c(c3)OCO4)[nH]c2c1	i
CCC(=O)N1CCc2c(sc3ncnc(NCCc4ccccc4)c23)C1	i
CCc1ccc(NC(=O)OC)cc1	i
CCc1noc(-c2cccn3c(CNC(=O)c4ccccc4C)nnc23)n1	28µM*
COc1ccc(-c2cc3c(cn2)CN(Cc2ccccc2)CCN3)cc1OC	32µM*
COc1ccc(CNC(=O)COc2ncnc3ccc(Br)cc23)cc1	i
Cc1ccc(S(=O)(=O)N(CC(N)=O)Cc2c(F)cccc2Cl)cc1	i
O=C1NCc2ccccc2CC12CCN(Cc1ccsc1)CC2	i
CC(C)Cn1ccc2c(NC(=O)C[C@H]3NC(=O)c4ccccc4NC3=O)cccc21	i
CN1CCC(NC2(Cc3cc(-c4ccccn4)on3)COC2)CC1	i
NS(=O)(=O)c1ccc(CNc2nccc(-c3cccnc3)n2)cc1	32µM*
CCCCCNC(=O)Cc1csc2nc(C)c(-c3cc(C)n(-c4cccc(C)c4C)n3)c(=O)n12	32µM*
CCCN(Cc1cc2cc(C)ccc2[nH]c1=O)S(C)(=O)=O	i
CN1[C@@H](CCC(=O)N2CCN(c3ccccc3)CC2)CNC(=O)[C@@H]2[C@H]1CCN2Cc1ccc(F)cc1	i
Cc1noc(C)c1-c1cc2c(cc(-c3ccccc3)n2C)c(Nc2ccncn2)n1	35µM*
O=C(Cn1c(NCc2ccccc2)nc2ccccc21)Nc1ccc2c(c1)OCCO2	i
COc1ccc(-c2cc(C(=O)NC3CC3)c3c(C4CCCNC4)noc3n2)cc1 (stereo not drawn)	79µM*
Cn1c(=O)[nH]c(=O)c2c1nc(NCCCO)n2CC(O)COc1ccc(Cl)cc1 (stereo not drawn)	i
CC(=O)N1CCN(S(=O)(=O)c2ccc(C)c3ncccc23)CC1	i
CC(C)CCNC(=O)CCCc1nnc2c(=O)n(-c3cccc(F)c3)ccn12	i
CCCC1=Nc2cc(C(=O)NCCc3ccc(OC)c(OC)c3)ccc2Sc2ccccc21	i
Cc1ccc(C)c(C(C)NC(=O)c2cc3ccccc3oc2=O)c1 (stereo not drawn)	i
Cc1ccc(C2c3[nH]c4ccccc4c3CCN2C(=O)c2ccccc2Br)cc1 (stereo not drawn)	i
COCCNC(=O)c1nc(-c2ccc(OC)cc2)c2ccccn12	89µM*
CCOc1ccc(C2Cn3nnc(-c4nc(C)no4)c3CO2)cc1 (stereo not drawn)	i
c1ccc(-c2cc3c(cn2)NCCN(Cc2ccsc2)C3)cc1	35µM*
O=C(Nc1cccnc1)[C@H]1CN(Cc2ccccc2)C[C@H]1C(=O)O	i

Bioassay records from PubChem BioAssay.
